For 15 sequences, sensor-assay potency score (higher = more potent) results are on record in the OligoGym collection.
Also: reference of the scale not given here.

For one assay, the target named is ANAPC5. In words: pooled miR-30 sensor sort-seq; sequence = guide strand. As to conditions: shRNA.
Take ATAGCTATCGGATCTCTTCTGC: the sensor-assay potency score (higher = more potent) worked out at 0.457.
On the same count and under the same terms, the figure for TTGTTTTGTGAACCTCTGGTTC is -0.673; for TGTAATACAACCGCTTTCCTAT it is -0.539; for TTTTTGATCACATAACATCCAT it is 0.00973.

Another assay deals with ANGPTL1. The description is as above. As to conditions: shRNA.
In turn, TAATTTTGAATTGTCCACCTCT came in with a sensor-assay potency score (higher = more potent) of 0.889.
TTAAATCTCTGGGATAACCTGG showed a sensor-assay potency score (higher = more potent) of -0.522.
The same measure, in the same setting: with ATAACTTGTAATTATCTTGATT the figure was -0.722; with TTTAATGGTACTTGCATCTTGC, 0.613.
On the same count and under the same terms, with TAAATTGTTAAGTATCTTGAAC the figure was -0.687; with TATAGAGTTGAGTAACACGAGA, -1.16; with TTGATTGCTAAGCATATAGATA, -1.25.
Sequence TAGACTTTTTTATCACTCCAGT had a sensor-assay potency score (higher = more potent) of -0.73.
On the same count and under the same terms, the figure for TTTTGCTTGCTGACAGTCTTTG is -0.992.
Regarding TTGCAGAACATCTATCTCCCGC, the sensor-assay potency score (higher = more potent) amounted to 0.289.
Take TCCATCTACATCCACCACCAGT: the sensor-assay potency score (higher = more potent) was -1.83.
